# The sample as a whole holds a higher share of hits than the screen did.
# RmlC RmlD mix: inhibitors of RmlC and RmlD coupled enzymes; RmlC/RmlD coupled enzyme inhibition, 384-well mixture HTS; inhibition, % at 5.5 µM; 110,000 compounds, 0.39% hits; AID 1532; in the data active = inhibition above about 30%, passing the limit was not always enough
# HIV RNase H inh: blocks HIV-1 RNase H cleavage of RNA/DNA duplex; RT-RNase H RNA/DNA duplex cleavage, fluorescence; inhibition, % at 10 µM; 65,000 compounds, 1.9% hits; in the data active = inhibition above about 50%
# Starred values were filed as active, the others as inactive; . = no result given.
SMILES,RmlC RmlD mix,HIV RNase H inh
CC1(C)Cc2c(C#N)c(N3CCN(C(=O)c4ccco4)CC3)nc(-c3ccco3)c2CS1,-11,55*
Cc1cccc(-n2c(SCC(=O)N3CCCC3)nc3n[nH]c(C)c3c2=N)c1,3,.
CCC1CCc2c(sc(NC(=O)c3ccoc3C)c2C(N)=O)C1 (configuration not stated),-3,53*
O=C(c1nc(-c2ccccc2)n(-c2ccccc2)n1)N1CCCCCC1,-23,-5
CCCOc1ccc(N2C(=O)C3ON(c4ccccc4)C(CCC)C3C2=O)cc1 (configuration not stated),60,.
Clc1cccc(-c2nnc3sc(-c4ccc5c(c4)OCO5)nn23)c1,.,75*
Cc1ccc(CN2CCNC(=O)C2CC(=O)O)o1 (configuration not stated),-14,-12
Cc1ccc(NC(=O)c2cc(-c3ccc(C)o3)nc3ccccc23)cc1,-11,.
COc1ccc(F)cc1S(=O)(=O)NC1CCCC1,4,.
Cc1oc2c(O)c(O)ccc2c(=O)c1-c1cnn(-c2ccccc2)c1,-8,35
CC(Nc1n[nH]c(=S)[nH]c1=O)C(=O)OCc1ccccc1 (configuration not stated),1,53*
CCCOc1ccc(N2C(=O)C3ON(c4ccccc4)C(c4ccc(O)c(OC)c4)C3C2=O)cc1 (configuration not stated),.,56*
Fc1cccc(CSc2nc3ncccc3[nH]2)c1,-3,.
N#Cc1nc(-c2ccc(OCc3ccccc3)cc2)oc1NCc1cccnc1,9,-13
COc1c2c(nc3occc13)C(CCC(C)(C)O)(OC)C(O)CC2 (configuration not stated),26,-38
C/C=C/C=C/C(=O)[C@@H]1[C@@H]([C@]2(C)OC(=O)C(C)=C2O)[C@H]2/C(=C(O)/C=C/C=C/C)C(=O)[C@]1(C)C(=O)C2(C)O (some centres not stated),-2,.
COc1ccc(-c2c(-c3ccsc3)oc3ccc(N4CCOCC4)cc23)cc1,-95,.
COCCN1Cc2cccc(C(=O)Nc3c(C)cccc3C)c2C1=O,-21,58*
CCOC(=O)c1cc2c(=O)n3ccccc3nc2n(Cc2ccccc2)c1=N,31*,-24
Nc1ccc(N2CCCCC2)cc1N1CCCCC1,.,-3
Cc1ccc(C)c(C(=O)COC(=O)c2ccccc2N2C(=O)C3C4CCC(C4)C3C2=O)c1 (configuration not stated),2,.
COc1ccc(OC)c(-n2cnnn2)c1,7,-10
CCc1nnc(NC(=O)C2Cc3ccccc3CN2S(=O)(=O)c2cccs2)s1 (configuration not stated),0,50*
COCCNC(=O)c1c(N)n(CCCn2ccnc2)c2nc3ccccc3nc12,124*,-2
O=C1Nc2ccccc2/C1=N\c1sc2c(c1C(=O)Nc1ccccc1)CCCC2,4,.
SMILES,RmlC RmlD mix,HIV RNase H inh
CCC/C=C(\CCC)C(NS(=O)(=O)c1cccc2cccnc12)c1ccc(C(=O)OC)cc1 (configuration not stated),-7,.
COc1ccc(-c2nnc(SCC(=O)c3cc(C)n(Cc4cccs4)c3C)o2)cc1,-6,58*
CCOC(=O)c1c(N)sc(C(=O)N(C)C)c1C,-7,-2
CCSc1nnc(NC(=O)c2cc3c(s2)CCCC3)s1,-7,11
CC(=O)c1ccc(NC(=O)c2ccc3nc(-c4ccco4)c(-c4ccco4)nc3c2)cc1,6,.
O=C(c1ccc2c(=O)n(Cc3ccc4c(c3)OCO4)c(=S)[nH]c2c1)N1CCCCC1,-10,61*
Cc1c(C)c2cc(Cl)c(O)c(CN3CCN(C)CC3)c2oc1=O,97*,3
CCOC(=O)c1ccccc1NC(=O)Cn1cnc2c(cnn2-c2ccccc2)c1=O,-19,-14
CCC(C)C(NC(=O)c1ccccc1NC(=O)c1ccc(OC)cc1)C(=O)NCc1ccco1 (configuration not stated),-9,55*
Cc1ccc(-n2c(O)c(C=Nc3ccc4c(c3)OCO4)c3ccccc3c2=O)cc1C,37,.
CCC(Sc1nc2cc3c(cc2c(=O)n1Cc1ccco1)OCO3)C(=O)Nc1cccc(OC)c1 (configuration not stated),8,60*
COc1ccccc1N1CCN(C(=O)c2cc(-c3ccc(C)cc3)on2)CC1,10,-17
Cc1ccc(-c2nnn(CC(=O)N(c3ccccc3)C(C(=O)NC3CCCC3)c3ccco3)n2)o1 (configuration not stated),-8,60*
Cc1ccc(Cn2c(C(C)Nc3nc(-c4ccc(F)cc4)cs3)nc3cc(C(F)(F)F)ccc32)cc1 (configuration not stated),14,.
COc1ccccc1NC(=O)c1sc(NC(=O)c2ccco2)c(C#N)c1C,4,.
CC(=O)NO,11,.
COc1ccc(-c2cc3c(=O)n(CC(=O)NC4CCN(Cc5ccccc5)CC4)ncn3n2)cc1,.,64*
O=C(COc1ccc2c(c1)OCO2)Nc1ccc2c(c1)oc1ccccc12,8,59*
CC1(C)Cc2c(sc3nc(SCC(=O)NCc4ccco4)n(-c4ccccc4)c(=O)c23)CS1,.,13
Cc1ccccc1CSc1n[nH]c(NS(=O)(=O)c2ccccc2)n1,-6,.
O=C(Nc1cnc2ccccn2c1=O)c1ccc(Cl)cc1,-10,.
CCCn1nnnc1SCC(=O)N(C(C)C)C(C)C,-15,65*
COc1ccc(C2CC(=O)C=C(NCCC(C)C)C2)cc1 (configuration not stated),4,.
CCOc1ccc(N(CC(=O)N2CCc3ccccc32)S(=O)(=O)c2c(C)noc2C)cc1,-5,5
CCOC(=O)c1c(C)n(C)c2c(C)cc(O)c(OC(=O)CC)c12,9,56*
SMILES,RmlC RmlD mix,HIV RNase H inh
Cc1cc(C)c(Cn2c(=O)n(CCCC(=O)NCc3ccco3)c(=O)c3ccccc32)c(C)c1,-13,80*
CC(=O)NCCc1c[nH]c2ccc(O)cc12,13,.
COCCN(C(=O)C1CC1)c1nnc(-c2ccc(C)cc2)s1,-4,.
Cc1cc2cc(CN(Cc3ccc4c(c3)OCO4)C(=O)c3ccco3)c(=O)[nH]c2cc1C,12,6
N#Cc1cc2c(=O)n3ccccc3nc2n(CCCN2CCOCC2)c1=O,79*,-14
CCOC(=O)CSc1nc2ccccc2c(=O)n1CC1CCC(C(=O)NCc2ccco2)CC1 (configuration not stated),0,40
O=S(=O)(CCOc1ccccc1)c1nc2ccccc2[nH]1,-1,-2
O=C(O)C1=C[C@@H](c2coc3ccccc3c2=O)C[C@@H](OCCCCO)O1,8,.
CCn1c(=O)cc(SCC(=O)NCCN2CCN(Cc3ccccc3)CC2)c2ccccc21,4,0
Cc1ccc2c(c1)CC1(CN2C)C(=O)OC2(CCCCC2)OC1=O,-8,-1
CCCCn1c(CCC(=O)O)ccc1-c1cccs1,-12,-10

# Screening data deposited in PubChem by several laboratories.
